# IL-1B inflam inh = qHTS for Inhibitors of Inflammasome Signaling: IL-1-beta AlphaLISA Primary Screen | THP-1 LPS/ATP IL-1B secretion, AlphaLISA, 16 h; active compounds read low | activity change, % at 57.5 µM | 4.7% of 360,000 active | AID 743279, 2014; in the data active = activity change below about -50%; inconclusive = mostly about -30% to -49%
#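 Secreted IL-1B measured by AlphaLISA bead assay after 16 h compound exposure of THP-1 cells; compounds (final up to 57.5 uM) added 1 h before LPS (250 ng/mL) and ATP (1.25 mM) stimulation; lower signal means less secretion.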
# LDHA block = qHTS assay for inhibitors of human lactate dehydrogenase | L-lactate dehydrogenase A chain (Homo sapiens), P00338 | purified LDHA, NADH/diaphorase-resazurin fluorescence; active compounds read low | activity change, % (values are at about 110 or 230 µM) | 0.15% of 480,000 active | AID 1347041, 2019; in the data active = activity change below about -30%; inconclusive = mostly about -25% to -30%;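 also: plate controls were DMSO wells for no effect and wells without enzyme for full effect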
#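 LDH5 2 nM; NADH 0.06 mM, pyruvate 0.2 mM; 200 mM Tris pH 7.4, EDTA, Tween-20; 5 min RT. Detection: diaphorase 0.133 mg/mL + resazurin 37 µM, fluorescence ex540/em590 at 0 and 20 min; normalized to enzyme-free and DMSO wells.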
# RORgamma inh = qHTS for inhibitors of ROR gamma transcriptional activity; Drosophila S2 Gal4-RORgamma UAS-luciferase reporter, 20 h; Potency, µM (titrated, usually from 53.6 µM), for the others: at the top dose activity change, negative = inhibition, hits mostly inhibitors; 5.4% of 310,000 active; Nuclear receptor ROR-gamma (Mus musculus), P51450; also: potency is read from the fitted curve at half-maximal effect; nearly all actives have a fitted effect of over 60% in size
# Target sequence (P51450 whole entry, looked up, the tested form may be a part): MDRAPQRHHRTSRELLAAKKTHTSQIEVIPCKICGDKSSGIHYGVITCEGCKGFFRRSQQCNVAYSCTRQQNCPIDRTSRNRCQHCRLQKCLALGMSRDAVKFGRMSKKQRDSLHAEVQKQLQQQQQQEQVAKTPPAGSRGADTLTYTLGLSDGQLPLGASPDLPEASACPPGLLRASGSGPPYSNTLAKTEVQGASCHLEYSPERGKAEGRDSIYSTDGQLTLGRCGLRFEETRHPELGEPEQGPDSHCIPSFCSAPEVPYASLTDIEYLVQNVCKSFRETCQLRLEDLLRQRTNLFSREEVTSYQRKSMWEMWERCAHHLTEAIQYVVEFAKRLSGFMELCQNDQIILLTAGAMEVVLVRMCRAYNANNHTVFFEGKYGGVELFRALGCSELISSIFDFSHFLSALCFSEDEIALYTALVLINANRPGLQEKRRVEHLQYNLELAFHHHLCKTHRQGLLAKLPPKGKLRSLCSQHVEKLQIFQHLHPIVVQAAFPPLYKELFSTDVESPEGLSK
#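 In this cell-based reporter format, copper sulfate (700 uM final) drives Gal4–ROR gamma fusion expression from a metallothionein promoter in Drosophila Schneider cells; compounds preincubated 1 hr, reporter read after 20 hr at ambient temperature.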
# DT40 TDP1 no CPT = qHTS for Inhibitors of human tyrosyl-DNA phosphodiesterase 1 (TDP1): qHTS in cells in absence of CPT. DT40 Tdp1-/- hTDP1 cells, no CPT, ATP luminescence, 48 h. Potency, µM (doses to about 46.2 µM), for inactives: at the highest dose activity change, negative = growth inhibition, most hits filed as inhibitors. 15% of 420,000 active. AID 686978, 2013; also: potency is read from the fitted curve at half-maximal effect; nearly all actives have a fitted effect of over 55% in size
#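 Compound effects on proliferation are scored in DT40 Tdp1-/-;hTDP1 cells in the absence of CPT. ATP levels (CellTiter-Glo luminescence) are recorded after a ≥48 hr, 37 °C incubation.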
# TDP1 cell CPT = qHTS for Inhibitors of human tyrosyl-DNA phosphodiesterase 1 (TDP1): qHTS in cells in presence of CPT. chicken DT40 Tdp1-/-;hTDP1 cells + 20 nM CPT, ATP luminescence, 48 h. Potency, µM (series often up to 46.2 µM), inactives show at the highest dose activity change, negative = growth inhibition, hits mostly inhibitors. 12% of 420,000 active. AID 686979, 2013; also: potency is read from the fitted curve at half-maximal effect; nearly all actives have a fitted effect of over 55% in size
#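 Chicken DT40 Tdp1-/- cells stably complemented with human TDP1 were seeded at 400 cells/well in medium containing 20 nM camptothecin, exposed to pin-transferred compounds, and grown at 37 °C for at least 48 hr. Viability was read as ATP luminescence.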
# VP16 counter = VP16 counterscreen qHTS for inhibitors of ROR gamma transcriptional activity; Drosophila S2 Gal4-VP16 UAS-luciferase, luminescence, 20 h; Potency, µM (titrated, usually from 53.6 µM), inactives show top-dose activity, negative = inhibition, hits mostly inhibitors; 3.5% of 310,000 active;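 also: Gal4-VP16 expression switched on by copper sulfate through the metallothionein promoter; potency is read from the fitted curve at half-maximal effect; nearly all actives have a fitted effect of over 50% in size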
# Active calls of the source: *; i = inactive; ? = inconclusive; / = no result shown; ! = a repeat was not active; [ ] = dose if it differs, or a comment. The list is not random: actives were taken first. Their share in the collection is about 18%. Unless noted, calls follow the shape of the dose curve; as a rule, active = well fitted curve in the direction sought with a large enough effect; inconclusive = small, poorly fitted or top-dose-only effect, or another doubt; inactive = no such curve, though single readings can be large; an effect the other way counts as inactive or inconclusive. Unless noted, % is scaled to controls: 0 for no effect and ±100 for the full control effect.
SMILES,IL-1B inflam inh,LDHA block,RORgamma inh,DT40 TDP1 no CPT,TDP1 cell CPT,VP16 counter
OC(C#CCN1CCC(c2ccccc2)C1)(c1ccccc1)C1CCCCC1 (stereo unspecified),/,20,/,/,/,/
Cc1ccc(C(=O)C(C)OC(=O)c2c(C)noc2C)cc1C (stereo unspecified),/,-8,/,/,/,/
OC(COC(c1ccccc1)c1ccccc1)CN1CCN(c2cccc(Cl)c2)CC1 (stereo unspecified),?,2,19%,?,21µM*,4%
N#Cc1ccccc1NC(=O)CSc1nccn1CCc1ccccc1,-18,3,42%,-29%,-7%,13%
CCOc1ccc(NC(=O)C2CC(=O)Nc3c(-c4ccc(F)cc4)cnn32)cc1 (stereo unspecified),/,-5,/,/,/,/
O=C(CN1C(=O)/C(=C/c2cccc(Cl)c2)SC1=S)NC1C=CS(=O)(=O)C1 (stereo unspecified),-63*,-13,13µM*,16µM*,?,?
O=c1cc(CNCc2ccccc2)c2ccccc2[nH]1,/,4,/,/,/,/
CN1CCN(C(c2ccc(Cl)cc2)c2cc(Cl)c3cccnc3c2O)CC1 (stereo unspecified),-64*,1,3.2µM*,16µM*,?,1.4µM*
COc1cc(OC)cc(C(=O)NCCNC(=O)c2ccccc2)c1,16,-5,17%,-26%,-19%,4%
COc1ccc(-c2ccc3c(N)c(C(=O)NC(C)C)sc3n2)cc1OC,/,6,-1%,16µM*,-25%,-4%
Cc1ccc(NC(=S)N/N=C2/CCCCc3ccccc32)cc1,0,-2,3.5µM*,?,?,-24%
COC(=O)c1ccccc1NC(=O)c1cn(-c2ccc(C)c(C)c2)c(=O)c2ccccc12,0,-4,41%,23µM*,?,2%
CC(=O)N=c1nc(-c2ccccc2)n(-c2ccccc2)s1,/,-32*,/,?,-10%,/
C/C(=N\Nc1nnc(Cl)c2ccccc12)c1ccc([N+](=O)[O-])cc1,/,-1,/,/,/,/
O=C(CCC1CCCC1)NC1CCc2ccccc21 (stereo unspecified),/,-2,/,/,/,/
Cc1ccc(-c2c(C(=O)N/N=C/c3ccc(C)o3)nnn2-c2nonc2N)cc1,0,-3,7.9µM*,-27%,-7%,11µM*
Cc1c(Cc2ccccc2)c(=O)oc2cc(OCC(=O)NCc3ccccn3)ccc12,-52*,-3,38%,-17%,?,-10%
O=C(C1CCC(CNS(=O)(=O)c2cccc3nsnc23)CC1)N1CCN(c2ccccn2)CC1 (stereo unspecified),10,-3,36%,23µM*,?,2%
CC(C)(CC(=O)O)CC(=O)Nc1ccccc1C(C)(C)C,/,-4,/,/,/,/
O=C(COc1ccc2ccccc2c1CN1CCOCC1)N1CCc2ccccc21,-74*,-5,7%,?,?,8%
CN1OC[C@@H]2CN(S(=O)(=O)c3cccc4ccccc34)[C@H](c3ccc(-c4cccnc4)cc3)C[C@@H]21,-19,-22,/,18µM*,?,/
C/C(=N/NC(=O)c1cccs1)c1ccc(-c2ccccc2)cc1,/,1,/,/,/,/
O=C(Cn1cc(SCc2ccc(Cl)cc2)c2ccccc21)N1CCOCC1,0,-2,?,21µM*,?,-1%
CC1CCN(S(=O)(=O)c2cc(C(=O)N3CCN(c4ccccc4F)CC3)n(C)c2)CC1,/,4,/,?,?,/
O=C(O)CCC(=O)NNC(=O)COc1ccc(Cl)cc1Cl,-4,0,2%,-11%,-1%,-3%
SMILES,IL-1B inflam inh,LDHA block,RORgamma inh,DT40 TDP1 no CPT,TDP1 cell CPT,VP16 counter
CCOc1ccc(NC(=O)NC2CCN(c3nc4ccccc4s3)CC2)cc1,/,2,/,/,/,/
O=C1[C@@H]2Cc3c([nH]c4ccccc34)C(c3cccc(Br)c3)N2C(=O)CN1C1CCN(Cc2ccccc2)CC1 (stereo partly specified),-64*,-8,?,21µM*,?,?
CC(C)(C)c1ccc(-c2nc(-c3ccc(Br)o3)no2)cc1,/,-31*,/,/,/,/
Cc1ccnc(NC(=O)Cc2ccc(Br)cc2)c1,/,1,/,/,/,/
CCc1ccc(-n2c(=O)c3sc4ccccc4c3n(CC(=O)N(CC)Cc3ccccc3)c2=O)cc1,/,-3,/,18µM*,18µM*,/
O=C(CN1CCc2ccccc2C1)N1N=C(c2cccs2)CC1c1cccs1 (stereo unspecified),/,6,/,/,/,/
O=C(N/C(=C\c1ccc([N+](=O)[O-])cc1)C(=O)N1CCCCC1)c1ccccc1,13,0,-5%,?,?,-3%[10 µM]
COc1ccc(Cl)cc1NC(=O)CN(C)C(=O)c1sc2ccccc2c1Cl,-6,-2,/,?,16µM*,/
O=C(c1ccc2c3c(cccc13)C(=O)N(O)C2=O)N1CCCCC1,-11,-4,?,7.3µM*,8.2µM*,5%
CC(=O)c1cccc(CN2CCCC(C(=O)Nc3cccc(-n4cccn4)c3)C2)c1 (stereo unspecified),i,-3,-12%,23µM*,?,1%
N#CC1=C(N)NC(SCC(=O)Nc2ccccc2)=C(C#N)C12CCCCC2,0,0,?,23µM*,?,-16%
Cc1nc(C)n(CC(O)COc2ccc3cc(Br)ccc3c2)n1 (stereo unspecified),-15,-2,?,?,?,?
Cc1cc(CNC(=O)c2cnn(-c3ncc4c(n3)-c3ccccc3CC4)c2C2CC2)on1,/,/,/,?,16µM*,/
CCOC(=O)C1(CCOc2ccccc2)CCN(Cc2ccncc2)CC1,-20,-2,19%,26µM*,?,2%
CCOC(=O)c1c(-c2cc(OC)c(OC)c(OC)c2)csc1N,25,8,/,?,23µM*,/
CC1(C)Cc2ccccc2/C(=C/C(=O)N2CCCCCC2)N1,-4,-11,?,26µM*,16µM*,?
Cc1ccc(-n2c(C)cc(/C=N/NC(N)=S)c2C)cc1,34,-2,2.8µM*,3.7µM*,3.7µM*,4.5µM*
CC(NC(=O)c1ccc(-c2ccc(F)cc2)o1)c1ccccc1 (stereo unspecified),/,2,/,/,/,/
Cc1cc(Nc2cccc(Cl)c2)nc(-c2ccccc2O)n1,?,-1,31%,?,29µM*,-9%
CCOC(=O)c1cnc(NC2CCCC2)c2ccccc12,/,3,/,/,/,/
CSCCC(=O)N1CCN(CC(=O)N2CCCC2)CC1,13,-7,2.8µM*,-10%,6%,-14%
